The results in this text go back to ChEMBL document CHEMBL3988442, “University of Dundee, Small-Polar-MMV Screening Library” (2021).

The campaign covered roughly 67,000 compounds. About 300 (0.45%) showed an effect of 50% or more. This excerpt belongs to a sample that is enriched for strong results.

In this assay the target is Polyketide synthase Pks13 (Mycobacterium tuberculosis (strain ATCC 25618 / H37Rv)) (UniProt I6X8D2). In words: Mycobacterium tuberculosis Polyketide synthase 13 Thioesterase (PKS13). The conditions noted are these: 30 µM. Also on record: scale not given: in the data most compounds retested in dose-response had high values. It counts as functional.
Sequence of Polyketide synthase Pks13 (Mycobacterium tuberculosis (strain ATCC 25618 / H37Rv)) (I6X8D2 whole entry): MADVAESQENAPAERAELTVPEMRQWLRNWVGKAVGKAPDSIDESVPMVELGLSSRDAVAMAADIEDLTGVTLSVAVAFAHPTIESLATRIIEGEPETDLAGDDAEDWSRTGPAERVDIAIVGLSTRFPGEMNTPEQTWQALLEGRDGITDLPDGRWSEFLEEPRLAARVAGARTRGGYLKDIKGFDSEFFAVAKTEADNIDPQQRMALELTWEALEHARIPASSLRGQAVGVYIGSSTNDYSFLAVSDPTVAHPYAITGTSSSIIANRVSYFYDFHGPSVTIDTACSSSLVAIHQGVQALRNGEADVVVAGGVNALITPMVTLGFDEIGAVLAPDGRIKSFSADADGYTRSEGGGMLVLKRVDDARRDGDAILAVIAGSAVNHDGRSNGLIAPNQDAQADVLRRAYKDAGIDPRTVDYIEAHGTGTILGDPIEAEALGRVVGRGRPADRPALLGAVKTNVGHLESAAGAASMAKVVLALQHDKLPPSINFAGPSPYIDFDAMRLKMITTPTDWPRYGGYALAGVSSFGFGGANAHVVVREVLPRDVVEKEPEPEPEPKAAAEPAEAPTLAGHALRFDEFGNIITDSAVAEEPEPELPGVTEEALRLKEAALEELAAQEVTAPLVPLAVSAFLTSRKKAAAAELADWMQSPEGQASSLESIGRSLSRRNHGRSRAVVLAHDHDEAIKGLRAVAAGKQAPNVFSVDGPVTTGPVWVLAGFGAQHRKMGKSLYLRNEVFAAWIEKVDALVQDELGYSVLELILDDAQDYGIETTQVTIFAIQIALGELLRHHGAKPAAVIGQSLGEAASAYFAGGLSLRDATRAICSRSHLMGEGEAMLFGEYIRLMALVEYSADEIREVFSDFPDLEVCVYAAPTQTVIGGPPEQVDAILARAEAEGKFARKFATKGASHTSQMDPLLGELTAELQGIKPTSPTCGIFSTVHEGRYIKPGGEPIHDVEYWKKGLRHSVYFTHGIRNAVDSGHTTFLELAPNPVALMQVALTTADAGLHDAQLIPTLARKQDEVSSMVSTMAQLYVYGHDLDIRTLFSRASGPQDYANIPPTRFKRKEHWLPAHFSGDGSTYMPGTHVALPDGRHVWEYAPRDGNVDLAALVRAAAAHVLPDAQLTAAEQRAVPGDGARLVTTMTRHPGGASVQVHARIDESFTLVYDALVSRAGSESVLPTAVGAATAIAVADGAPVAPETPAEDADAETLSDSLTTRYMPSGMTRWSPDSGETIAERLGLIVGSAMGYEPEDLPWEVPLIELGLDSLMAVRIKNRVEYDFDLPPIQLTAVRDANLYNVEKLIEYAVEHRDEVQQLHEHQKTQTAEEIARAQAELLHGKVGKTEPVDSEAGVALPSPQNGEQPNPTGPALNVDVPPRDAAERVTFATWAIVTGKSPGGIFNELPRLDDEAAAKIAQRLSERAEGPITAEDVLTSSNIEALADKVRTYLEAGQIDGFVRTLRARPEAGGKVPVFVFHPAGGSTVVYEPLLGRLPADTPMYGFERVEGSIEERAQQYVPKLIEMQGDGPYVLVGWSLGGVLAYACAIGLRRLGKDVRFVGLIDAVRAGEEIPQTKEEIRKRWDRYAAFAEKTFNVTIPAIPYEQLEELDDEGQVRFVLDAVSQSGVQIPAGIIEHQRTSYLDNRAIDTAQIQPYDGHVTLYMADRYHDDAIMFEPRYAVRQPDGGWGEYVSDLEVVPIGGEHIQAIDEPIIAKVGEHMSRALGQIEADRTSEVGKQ
In the case of `Cc1csc2ncc(-c3ccnc(N4CCN(C)CC4)n3)c(=O)n12`, the Percent Effect is -27.4%.
The value for `CCS(=O)(=O)NC[C@]12COC[C@H]1CN(Cc1cccc(OC)c1)C2` was -39.6%; that for `COc1cccc(-c2cc(NCCO)nc3[nH]ccc23)n1` was 7.17%; that for `Cc1csc2ncc(-c3ccnc(N4CCCC4)n3)c(=O)n12` was 137%.
The value for `CCc1n[nH]c(C2CN(C(=O)Cn3ccccc3=O)CCO2)n1` (stereo not drawn) was -11.9%.
Then `CCS(=O)(=O)N1C[C@@H](C(=O)NC(C)C)[C@@]2(Cc3ccccc3C(=O)N2)C1`, with 9.59%.
`CNC(=O)c1cc2c(nc1N(C)C)CCN(C)CC2`: the Percent Effect was determined as -20.6%.
Then `CSc1ccc2cc(CN(C)CCO)c(=O)[nH]c2c1`, with 67%.
With `Cc1cccc(OCc2ccc(C(=O)N3N=CCC3(O)C(F)(F)F)o2)c1` (stereo not drawn), the Percent Effect was 45.3%.
The value for `Cc1ccc(N2CCO[C@H]3CN(Cc4cc(C)on4)CC[C@H]3C2=O)cn1` was -3.21%; that for `CO[C@@H]1CCN(S(=O)(=O)N(C)C)[C@@H]2CN(Cc3ccncc3)C[C@@H]21` was -11%.
The value for `CCC1(CC)Cc2ccccc2-c2nc(NCCO)[nH]c(=O)c21` was -180%; that for `Cc1noc(C)c1CCC(=O)NCC1(O)CCN(c2ccccn2)C1` (stereo not drawn) was 1.81%; that for `CN(C)S(=O)(=O)c1ccc(-c2nc(C#N)c(NC(C)(C)C)o2)o1` was -2.58%.
Regarding `O=C(c1ccccc1)N1C[C@@H]2CC[C@H](C1)N(C(=O)CN1CCOCC1)C2`, the Percent Effect was -38.5%.
For `O=C(N1CCOCC1)[C@@]12CCO[C@@H]1CCN(CCN1CCCCC1)C2`, the Percent Effect is -23.6%.
On to `O=C(C[C@H]1[C@H]2CN(C(=O)CO)C[C@@H]12)Nc1cccnc1`, for which the Percent Effect was -10.3%.
Then `Cc1nc(-c2ccc(Cl)s2)sc1C(=O)NCCCC(N)=O`, with 54.9%; and `Cc1cc(CNC(=O)c2ccno2)c(C)o1`, with -13.1%; and `CCN1CCC(CNCc2c[nH]nc2C(C)(C)C)C1` (stereo not drawn), with -27.2%.
The value for `Cc1n[nH]c(C)c1CCN(C)c1ccc(-c2nc(C3CC3)no2)cn1` was 62.8%; that for `COc1cccc(-c2cc(NCCN(C)C)nc3[nH]ccc23)n1` was 7.82%.
`Cc1cnc(C(=O)N2C[C@H]3CN(Cc4cccnc4)C[C@H]3C2)cn1`: the Percent Effect came out at -17.6%.
Then `CCOC1CC2(CCN(C(=O)Cc3ccccn3)CC2)C1`, with 58.6%; and `Cn1nc(C2CCCN(Cc3ccccc3)C2)c2nccnc21` (stereo not drawn), with 3.08%; and `CCOc1cccc(NS(=O)(=O)c2cc(C)c(C(=O)O)s2)c1`, with 33.3%.
Then `NC(=O)C1CCN(c2cncc(-n3cccn3)n2)CC1`, with 9.01%; and `CC(=O)N1CCCC1c1cccc(Cc2ccccc2F)n1` (stereo not drawn), with -41.9%.
The value for `CCN1CC[C@@]2(C(=O)N3CCOCC3)CCN(C(=O)NC)CC[C@@H]12` was -31.8%; that for `CN(C)C[C@@H]1CCC[C@@H]2CN(c3cccnc3)C[C@@H]21` was -20.9%.
On to `COCCN1CCCC2(CCN(c3nccc4ccccc34)C2)C1=O` (stereo not drawn), for which the Percent Effect was 10.3%.
Then `Cc1cc(-c2cnc(NC3CCCCC3)nc2-c2ccco2)on1`, with 15%; and `COCC(=O)N1CCc2ccccc2C12CCNCC2`, with -33%; and `CCc1[nH]c2c(CNc3nc(C)cc(NC)n3)cc(C)cc2c1C`, with 146%.
`CCOC(=O)CNC(=O)NCc1cc(C)n(-c2ccccc2OC)c1C`: the Percent Effect worked out at 50%.
Then `CCS(=O)(=O)NC[C@]12COC[C@H]1CN(Cc1cc(C)on1)C2`, with -29.9%.
On to `O=C(c1ccnnc1)N1C[C@H]2CCC[C@@H](OCc3cccnc3)[C@@H]2C1`, for which the Percent Effect was 8.09%.
Take `CNC(=O)[C@H]1C[C@@H]2CN(Cc3csc(C)n3)C[C@@H]2N1S(C)(=O)=O`: the Percent Effect came to -33.5%.
The value for `Cc1nc2cc(C3CCCCN3C(=O)C3CC3)nn2c(O)c1C` (stereo not drawn) was 9.02%; that for `c1cnc(N2CCC3(CC2)CC(NCC2CC2)c2ccccc23)nc1` (stereo not drawn) was 2.19%.
Then `CC(C)N1[C@H](Cn2cncn2)C[C@@H]2CN(Cc3cccs3)CC[C@@H]21`, with 2.62%; and `CN(C)[C@@H]1CN(C(=O)Cc2cccs2)[C@@H]2CCCO[C@H]12`, with -8.31%; and `Cc1cccc(-n2nnnc2C(C)(C)Nc2ccccc2C)c1`, with 71.2%.
As for `CCOCCCNC(=O)c1cn(C(C)(C)C)c2ncccc12`, the Percent Effect was 60.2%.
Then `C[C@H]1C[C@H]2CN(S(=O)(=O)c3ccc(F)cc3)CC[C@@H]2O1`, with -20.4%.
For the compound `CC(C)(CO)CNC(=O)c1cc(-c2cc[nH]n2)n2ccccc12`, the Percent Effect amounted to 67.2%.
Then `COCCN1CC[C@H]2CN(c3cc(OC)ncn3)C[C@@H]2C1=O`, with 25.2%; and `O=C(N[C@@H]1CN(Cc2ccccn2)[C@@H]2COC[C@@H]21)C1CCC1`, with -11.8%.
The value for `Cn1ccc(C(=O)NCc2cccc(Cn3ccnc3)c2)cc1=O` was -52%; that for `C[C@@H]1C[C@@H]2CCN(C(=O)c3ccncn3)C[C@H]2O1` was -3.96%.
Then `O=C1CC(NCc2cnc(N3CCCC3)nc2)CN1c1ccccc1` (stereo not drawn), with 65.7%; and `CN(C)C(=O)CN1C[C@@H]2CC[C@H](C1)N(C(=O)CCn1cncn1)C2`, with -4.82%; and `Cc1cccc(CN2C[C@@H]3CN(C(=O)C4CCOC4)C[C@@H]3C2=O)c1` (stereo partly drawn), with -8.77%.
As for `CC(C)c1cc(N2CCC[C@H](N)C2)n2nccc2n1`, the Percent Effect came to -7.75%.
For `Cc1cccc(CN2C(=O)C[C@H]3[C@@H]2CCN3Cc2ccco2)n1`, the Percent Effect is -23.1%.
As to `CC(C)CN1C(=O)CO[C@@H]2CN(C(=O)C3CCOC3)C[C@H]21` (stereo partly drawn), the Percent Effect is 12.2%.
The value for `CC1=N[C@@]2(CC[C@@H]3CN(S(C)(=O)=O)C[C@@H]32)C(=O)N1CC(C)C` was 75.9%.
Then `Cc1ccc(NC(C)(C)c2nnnn2-c2ccc(Cl)cc2)c(C)c1`, with 43.2%; and `CC(C)c1n[nH]c(C(=O)Nc2cc[nH]n2)c1Br`, with -20%.
Then `Cn1ccc(C(=O)NC2CCN(c3ncccn3)CC2)cc1=O`, with 71.3%.
Regarding `O=C(COC1CCCC1)N1C[C@@H]2COC[C@]2(COc2cccnc2)C1`, the Percent Effect was determined as -18%.
The value for `CN(Cc1ccncc1)C1CCC[C@@H]2CN(c3ncccn3)C[C@H]12` (stereo partly drawn) was -25.8%.
Then `CN(C)c1nccc(-c2cnc(N(C)C)[nH]c2=O)n1`, with 16.6%.
Regarding `Cc1cc(CN2C[C@H]3CCC[C@@]3(COCc3csc(C)n3)C2)no1`, the Percent Effect was -42.7%.
Regarding `COc1cccc(-c2cccc(CN3C[C@@H]4CC[C@H](C3)N(C)C4=O)c2)c1`, the Percent Effect was 6.34%.
As for `CC(=O)NCCNC(=O)c1sc(-c2ccc(Cl)cc2)nc1C`, the Percent Effect is -15.5%.
The value for `COc1ccccc1N1CCC(CNS(=O)(=O)c2cccc(C#N)c2)C1` (stereo not drawn) was 50.9%.
Then `Cc1nnc(N2C[C@H](OCCCn3cccn3)[C@H]3OCCC[C@H]32)s1`, with -20.4%.
